{
  "source": "PubChem BioAssay (EPA / NIEHS)",
  "note": "Calls of active or inactive are those of the source. How the source made its calls: active means hit-call score of the fitted dose curve at least 0.9, where 1 is the maximum; inactive means score below 0.9.",
  "data": [
    {"assay": "BSK_hDFCGF_SRB: Viability Assessment in the BioMAP Diversity Plus: hDFCGF Assay (AID 2283061);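 further: cells exposed to compound for 24 h before the read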", "settings": "primary human foreskin fibroblasts", "how_it_was_run": "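Readout is SRB absorbance at 560 nm, reflecting total protein in parallel cultures of human foreskin fibroblasts harvested 24 h after chemical dosing. Activity was fitted bidirectionally relative to DMSO.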", "values": [
      {"smiles": "CCCCOC(=O)CC(CC(=O)OCCCC)(OC(C)=O)C(=O)OCCCC", "outcome": "inactive"},
      {"smiles": "OC12N=C(c3ccccc3)SC1Cc1cc(Cl)ccc12", "note": "(stereo not drawn)", "outcome": "inactive"},
      {"smiles": "CCCCCCCCCCCC[N+](C)(C)C", "AC50": "18.4 µM (active)"},
      {"smiles": "Clc1ccccc1C(c1ccccc1)(c1ccccc1)n1ccnc1", "AC50": "9.78 µM (active)"},
      {"smiles": "O=C=NCCCCCCN=C=O", "outcome": "inactive"},
      {"smiles": "CCCCCc1ccc(N)cc1", "outcome": "inactive"},
      {"smiles": "O=C(OCCCCCCOC(=O)c1ccccc1)c1ccccc1", "outcome": "inactive"},
      {"smiles": "C[C@]12CC[C@@H]3c4ccc(O)cc4CC[C@H]3[C@@H]1CCC2=O", "outcome": "inactive"},
      {"smiles": "O=c1c(-c2ccc(O)cc2)coc2cc(O)cc(O)c12", "AC50": "14.3 µM (active)"},
      {"smiles": "C[C@]12CC[C@@H]3c4ccc(O)cc4CC[C@H]3[C@@H]1CC[C@H]2O", "outcome": "inactive"},
      {"smiles": "CCCCCCCCCCCO", "AC50": "30 µM (active)"},
      {"smiles": "Oc1ccc2ccccc2c1", "outcome": "inactive"},
      {"smiles": "O=C1c2ccccc2C(=O)N1CCc1noc(-c2ccc(CN3CCCCCC3)s2)n1", "outcome": "inactive"},
      {"smiles": "CCO[Si](CCCNC(N)=O)(OCC)OCC", "outcome": "inactive"},
      {"smiles": "CCCOC(=O)c1cc(O)c(O)c(O)c1", "outcome": "inactive"},
      {"smiles": "CCCCCCCCCC(=O)O", "outcome": "inactive"},
      {"smiles": "CN(C[C@@H](CC[N+]12CCC(C3CCCCC3)(CC1)CC2)c1ccc(Cl)c(Cl)c1)C(=O)c1cc(C(F)(F)F)cc(C(F)(F)F)c1", "AC50": "5.86 µM (active)"},
      {"smiles": "Cc1cn([C@H]2C[C@H](N=[N+]=[N-])[C@@H](CO)O2)c(=O)[nH]c1=O", "outcome": "inactive"},
      {"smiles": "Cc1cc(F)ccc1-c1cc(N2CC[C@@H](O)[C@H]2CO)ncc1N(C)C(=O)C(C)(C)c1cc(C(F)(F)F)cc(C(F)(F)F)c1", "AC50": "15.7 µM (active)"},
      {"smiles": "CC[C@@H]1C[C@H](N(Cc2cc(C(F)(F)F)cc(C(F)(F)F)c2)C(C)=O)c2cc(C(F)(F)F)ccc2N1C(=O)OC(C)C", "outcome": "inactive"},
      {"smiles": "CC(=O)N1CCN(c2ccc(OC[C@H]3CO[C@](Cn4ccnc4)(c4ccc(Cl)cc4Cl)O3)cc2)CC1", "AC50": "32.9 µM (active)"},
      {"smiles": "CCCCCCCC[Si](OCC)(OCC)OCC", "outcome": "inactive"},
      {"smiles": "O=C1CCC(C2CCCCC2)CC1", "AC50": "34.4 µM (active)"},
      {"smiles": "CN1C(=O)N(c2ccccc2Br)Cc2cnc(Nc3ccc4c(c3)OCC(CO)O4)nc21", "note": "(stereo not drawn)", "AC50": "19 µM (active)"},
      {"smiles": "CN(C)c1ccc(C(=C2C=CC(=[N+](C)C)C=C2)c2ccc(N(C)C)cc2)cc1", "AC50": "2 µM (active)"},
      {"smiles": "CCCCCCCCCCCCO", "AC50": "30.6 µM (active)"},
      {"smiles": "CCCC(=O)OCCC(C)C", "outcome": "inactive"},
      {"smiles": "c1ccc2n[nH]nc2c1", "outcome": "inactive"},
      {"smiles": "O=CCCCC=O", "AC50": "33.4 µM (active)"},
      {"smiles": "COc1ccc2cc(S(=O)(=O)N[C@H](CC(=O)N[C@H](Cc3ccc(CN4[C@H](C)CCC[C@@H]4C)cc3)C(=O)N(C)C(C)C)c3ccc4c(c3)OCO4)ccc2c1", "AC50": "27.7 µM (active)"},
      {"smiles": "Cc1ccc2oc(CN(Cc3ccccc3)C(=O)Nc3c(F)cc(F)cc3F)c(-c3ccc(Cl)cc3)c2c1", "outcome": "inactive"},
      {"smiles": "O=c1ccc2ccccc2o1", "outcome": "inactive"},
      {"smiles": "Cc1ncc(CO)c(CO)c1O", "outcome": "inactive"},
      {"smiles": "Cc1cccc2ccccc12", "outcome": "inactive"},
      {"smiles": "CCCCCCCCN(C)CCCCCCCC", "outcome": "inactive"},
      {"smiles": "Cc1occc1C(=O)Nc1ccc(C(=O)N2CCC(F)(F)/C(=C\\C(=O)N3CCC(N4CCCCC4)CC3)c3ccccc32)cc1", "outcome": "inactive"},
      {"smiles": "CC[C@H](NC(=O)c1cc(F)ccc1NS(=O)(=O)c1cccc2cccnc12)c1ccccc1", "outcome": "inactive"},
      {"smiles": "Cc1ccc(C(C)C)cc1", "outcome": "inactive"}
    ]}
  ]
}
